The target in assay [1] is Transcription factor E2F1 (Homo sapiens) (UniProt Q01094). As to the kind of experiment: ATG_E2F_CIS: Attagene CIS-FACTORIAL HepG2 Assay for human E2F Transcription Factor 1 (AID 2282935). As to conditions: HepG2 Attagene cis-reporter, E2F reporter RNA transcripts; actives raise or lower the signal. In a few lines:
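Transient MRTU transfection of HepG2; 24 h compound exposure; RNA → oligo(dT) RT → PCR → FAM label → HpaI cut → CE fluorescence. Gain/loss of signal fit against DMSO.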

A short description of assay [2]: ATG_E_Box_CIS: Attagene CIS-FACTORIAL HepG2 Assay for human Enhancer Box (E-box) (AID 2282936). As to conditions: HepG2 E-box cis-reporter transcription, actives raise or lower the signal. In a few lines: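 Transiently transfected HepG2, endogenous TF-driven reporters, 24 h dosing. Readout: RT-PCR plus capillary electrophoresis of fluorescent reporter fragments. Gain or loss of signal fitted bidirectionally against DMSO baseline.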

Assay [3] can be described thus: ATG_M_61_CIS: Attagene CIS-FACTORIAL HepG2 Assay for M61 Transcription Factor (Internal Marker) (AID 2282937). As to conditions: HepG2 Attagene CIS-FACTORIAL M61 internal marker reporter; actives raise or lower the signal. In short, it runs like this:
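Transfect HepG2 with MRTUs; dose 24 h; isolate RNA; reverse-transcribe with DNase I treatment; PCR-amplify, FAM-label and cut with HpaI for 2 h at 37 C; resolve by CE. Bidirectional fitting against DMSO.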

The nature of assay [4]: ATG_EGR_CIS: Attagene CIS-FACTORIAL HepG2 Assay for human Early Growth Response 1 (EGR1) (AID 2282938). As to conditions: HepG2 Attagene CIS-FACTORIAL EGR reporter mRNA; actives raise or lower the signal. In a few lines: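 After a 24 h treatment of transiently transfected HepG2 cells, total RNA was reverse-transcribed and reporter sequences PCR-amplified, labelled and run on capillary electrophoresis. Reporters sit under cis-regulatory promoters sensing endogenous factors.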

A short description of assay [5]: ATG_ERE_CIS: Attagene CIS-FACTORIAL HepG2 Assay for Estrogen Response Element (ERE) (AID 2282940). As to conditions: HepG2 ERE cis-reporter, Attagene RNA transcript; actives raise or lower the signal. In a few lines:
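HepG2, transient cis-reporter units, 24 h exposure. RNA isolated, oligo(dT) RT, reporter-specific PCR, FAM extension, HpaI cut, CE detection. Gain/loss-of-signal vs DMSO.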

Assay [6] in a line: ATG_Ets_CIS: Attagene CIS-FACTORIAL HepG2 Assay for human Erythroblast Transformation Specific (ETS) (AID 2282941). As to conditions: HepG2 ETS cis-reporter transcription, actives raise or lower the signal. In a few lines:
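Endogenous transcription factor activity read as reporter mRNA via RT-PCR and capillary electrophoresis, with gain or loss fitted bidirectionally against DMSO. Human HepG2 liver cells, transiently transfected CIS reporter constructs, 24 h exposure.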

In assay [7] the target is Hepatocyte nuclear factor 3-beta (Homo sapiens) (UniProt Q9Y261). As to the kind of experiment: ATG_FoxA2_CIS: Attagene CIS-FACTORIAL HepG2 Assay for human Forkhead box A2 (FOXA2) (AID 2282942). As to conditions: HepG2 cis-reporter transcription factor activity, 24 h; actives raise or lower the signal. In a few lines: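 24 h dosing of HepG2 bearing cis-reporter constructs; mRNA readout by RT-PCR/CE fluorescence; bidirectional fit, DMSO baseline.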

Assay [8] in a line: ATG_GATA_CIS: Attagene CIS-FACTORIAL HepG2 Assay for human GATA Binding Protein (AID 2282944). As to conditions: HepG2 GATA cis-element reporter, Attagene multiplex mRNA; actives raise or lower the signal. In a few lines: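 DMSO serves as negative control and baseline for bidirectional fitting of reporter mRNA changes. HepG2 cells bearing transiently transfected cis-promoter reporters were exposed 24 h; transcripts detected via RT-PCR and capillary electrophoresis.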

A short description of assay [9]: ATG_GLI_CIS: Attagene CIS-FACTORIAL HepG2 Assay for human Zinc Finger Protein GLI1 (AID 2282945). As to conditions: HepG2, Attagene cis-factorial reporter mRNA, GLI element; actives raise or lower the signal. In short, it runs like this: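 Transiently transfected HepG2 cells report endogenous transcription factor activity via cis-element-driven reporter units. After 24 h compound exposure, reporter mRNA was measured by RT-PCR with capillary electrophoresis; bidirectional fitting against DMSO baseline.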

The nature of assay [10]: ATG_GRE_CIS: Attagene CIS-FACTORIAL HepG2 Assay for human Glucocorticoid Response Elements (GRE) (AID 2282947). As to conditions: HepG2 GRE cis-reporter, Attagene multiplex mRNA; actives raise or lower the signal. In a few lines: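 Read-out: fluorescent reporter-transcript fragments separated by capillary electrophoresis after RT-PCR. Transiently transfected HepG2 cells carrying cis-element-driven reporter units were dosed for 24 h; gain or loss of signal fitted against DMSO control.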

Assay [11] can be described thus: ATG_ISRE_CIS: Attagene CIS-FACTORIAL HepG2 Assay for human Interferon Regulatory Factor 1 (IRF1) binding to an Interferon-Stimulated Response Element (ISRE) (AID 2282948). As to conditions: HepG2 ISRE cis-reporter (Attagene), mRNA transcription readout; actives raise or lower the signal. In short, it runs like this:
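Endogenous transcription factor activity read as reporter transcript abundance via RT-PCR and capillary electrophoresis. HepG2 cells transiently transfected, 24 h chemical exposure. Gain or loss fitted against DMSO baseline.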

The nature of assay [12]: ATG_M_32_CIS: Attagene CIS-FACTORIAL HepG2 Assay for M32 Transcription Factor (Internal Marker) (AID 2282949).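 Also: background control marker of the multiplexed CIS panel rather than a real target.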 As to conditions: HepG2 Attagene cis-factorial M32 reporter, mRNA; actives raise or lower the signal. In short, it runs like this: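 Transient MRTU transfection of HepG2; 24 h compound treatment; TriZol RNA, oligo(dT) RT, reporter PCR, 6-FAM primer extension, HpaI cut, CE. Gain/loss of signal vs DMSO.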

Assay [13] can be described thus: ATG_M_06_CIS: Attagene CIS-FACTORIAL HepG2 Assay for M06 Transcription Factor (Internal Marker) (AID 2282950). As to conditions: HepG2 Attagene CIS-FACTORIAL M06 internal marker reporter; actives raise or lower the signal. In short, it runs like this: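 Fluorescence-labelled RT-PCR products from cis-promoter reporter units, cut with HpaI and resolved by capillary electrophoresis, give the signal. Cells are human HepG2, dosed for 24 h. Serves as background control, fitted relative to DMSO.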

Assay [14] addresses Hepatocyte nuclear factor 6 (Homo sapiens) (UniProt Q9UBC0). As to the kind of experiment: ATG_HNF6_CIS: Attagene CIS-FACTORIAL HepG2 Assay for human Hepatocyte Nuclear Factor 6 (HNF6) (AID 2282952). As to conditions: HepG2 Attagene cis-factorial HNF6 reporter transcription; actives raise or lower the signal. In a few lines: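 Twenty-four-hour chemical treatment of reporter-transfected HepG2 cells precedes RNA isolation, DNase-treated reverse transcription and PCR of reporter sequences. Labelled fragments are sized by capillary electrophoresis and fitted bidirectionally versus DMSO.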

Assay [15] has as its target Heat shock factor protein 1 (Homo sapiens) (UniProt Q00613). The experiment in a line: ATG_HSE_CIS: Attagene CIS-FACTORIAL HepG2 Assay for human Heat Shock Transcription Factor 1 (HSE) (AID 2282953). As to conditions: HepG2 HSE cis-reporter, Attagene RNA transcription; actives raise or lower the signal. In short, it runs like this:
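After a 24 h incubation with test chemical, transfected HepG2 cells were harvested for RNA; reporter transcripts were measured by RT-PCR and capillary electrophoresis. Values reflect gain or loss of signal relative to DMSO.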

Assay [16] is described as follows: ATG_MRE_CIS: Attagene CIS-FACTORIAL HepG2 Assay for human Metal Responsive Element (MRE) (AID 2282954). As to conditions: HepG2 MRE cis-reporter transcription, Attagene multiplex; actives raise or lower the signal. In short, it runs like this: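 RT-PCR/capillary electrophoresis readout of reporter mRNA, 24 h post-dosing, in HepG2 cells transfected with multiplexed cis-regulated reporter constructs. Gain or loss of signal fitted bidirectionally against DMSO baseline.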

The nature of assay [17]: ATG_M_19_CIS: Attagene CIS-FACTORIAL HepG2 Assay for M19 Transcription Factor (Internal Marker) (AID 2282939). As to conditions: HepG2 Attagene CIS-FACTORIAL M19 internal marker reporter; actives raise or lower the signal. In short, it runs like this:
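Following a 24 h exposure, RNA from transfected HepG2 cells was reverse-transcribed, PCR-amplified with reporter-specific primers, end-labelled with 6-FAM and HpaI-digested before capillary separation. Values represent gain or loss versus DMSO.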

The nature of assay [18]: ATG_FoxO_CIS: Attagene CIS-FACTORIAL HepG2 Assay for human Forkhead box O (FoxO) (AID 2282943). As to conditions: HepG2 Attagene cis-reporter, FoxO element, mRNA; actives raise or lower the signal. In a few lines: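 Transfected HepG2 reporter cells exposed to test chemical for 24 h; reporter RNA measured by reverse transcription, PCR and fluorescent capillary electrophoresis; curves fitted for increases and decreases against DMSO.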

The target in assay [19] is Bile acid receptor (Homo sapiens) (UniProt Q96RI1). As to the kind of experiment: ATG_IR1_CIS: Attagene CIS-FACTORIAL HepG2 Assay for human Nuclear Receptor Subfamily 1 Group H Member 4 (NR1H4), IR1 submotif (AID 2282946). As to conditions: IR1 reporter transcription, actives raise or lower the signal. In a few lines:
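Fluorescence of capillary-separated, HpaI-digested RT-PCR reporter products gave IR1-element mRNA induction in HepG2 cells 24 h after dosing. Endogenous transcription factors drove the cis-regulated reporters; activity was fitted bidirectionally against DMSO.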

The target in assay [20] is Hypoxia-inducible factor 1-alpha (Homo sapiens) (UniProt Q16665). The experiment in a line: ATG_HIF1a_CIS: Attagene CIS-FACTORIAL HepG2 Assay for human Hypoxia Inducible Factor 1 (HIF1A) (AID 2282951). As to conditions: HepG2 Attagene cis-factorial HIF1a reporter transcription; actives raise or lower the signal. In short, it runs like this:
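After 24 h chemical exposure of reporter-transfected HepG2 cells, reporter cDNA was PCR-amplified, labelled by 6-FAM primer extension (2 min 95 C, 20 s 68 C, 10 min 72 C), HpaI-cut (2 h, 37 C) and analysed by CE.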

Drawing on PubChem BioAssay (EPA / NIEHS), this text covers outcome and AC50 for four molecules.

SMILES strings stand for the structures. The source made the active and inactive calls. The calls were made as follows: active = hit-call score of the fitted dose curve at least 0.9, where 1 is the maximum; inactive = score below 0.9.

Hypoxia-inducible factor 1-alpha (Homo sapiens), sequence (Q16665 whole entry, looked up): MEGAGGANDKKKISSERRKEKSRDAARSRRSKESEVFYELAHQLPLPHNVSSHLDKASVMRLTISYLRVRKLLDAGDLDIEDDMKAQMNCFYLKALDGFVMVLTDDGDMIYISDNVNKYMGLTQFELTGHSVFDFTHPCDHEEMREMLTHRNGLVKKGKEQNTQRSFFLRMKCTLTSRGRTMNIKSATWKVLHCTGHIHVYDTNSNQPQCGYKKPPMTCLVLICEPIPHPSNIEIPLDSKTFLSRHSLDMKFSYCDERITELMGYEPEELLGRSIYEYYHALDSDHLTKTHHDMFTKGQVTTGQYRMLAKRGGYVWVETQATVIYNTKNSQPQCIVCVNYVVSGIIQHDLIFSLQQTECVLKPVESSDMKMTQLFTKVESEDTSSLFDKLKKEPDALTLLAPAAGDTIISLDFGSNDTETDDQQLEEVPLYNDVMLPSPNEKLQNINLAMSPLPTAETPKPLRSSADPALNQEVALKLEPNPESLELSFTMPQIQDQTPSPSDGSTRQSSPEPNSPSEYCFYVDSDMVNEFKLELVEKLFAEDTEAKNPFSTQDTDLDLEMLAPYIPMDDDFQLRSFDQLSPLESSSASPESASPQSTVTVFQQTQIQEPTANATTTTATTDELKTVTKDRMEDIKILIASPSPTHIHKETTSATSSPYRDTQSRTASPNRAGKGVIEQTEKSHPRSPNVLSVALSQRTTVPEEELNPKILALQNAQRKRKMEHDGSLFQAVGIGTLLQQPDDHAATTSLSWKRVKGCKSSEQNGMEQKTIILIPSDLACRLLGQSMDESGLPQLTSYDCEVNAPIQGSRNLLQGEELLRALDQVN
Transcription factor E2F1 (Homo sapiens), sequence (Q01094 whole entry, looked up): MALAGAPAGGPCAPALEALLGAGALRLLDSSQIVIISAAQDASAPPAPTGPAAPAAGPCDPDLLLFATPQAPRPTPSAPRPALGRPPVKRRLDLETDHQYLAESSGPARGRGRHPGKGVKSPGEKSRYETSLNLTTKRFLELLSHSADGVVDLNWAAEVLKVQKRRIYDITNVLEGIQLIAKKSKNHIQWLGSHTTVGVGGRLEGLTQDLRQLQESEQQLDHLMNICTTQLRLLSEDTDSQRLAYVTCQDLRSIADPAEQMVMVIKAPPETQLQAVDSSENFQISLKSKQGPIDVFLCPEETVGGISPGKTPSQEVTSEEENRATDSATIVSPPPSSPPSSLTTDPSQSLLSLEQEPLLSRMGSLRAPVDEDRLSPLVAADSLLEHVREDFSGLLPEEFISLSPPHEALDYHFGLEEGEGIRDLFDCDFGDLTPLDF
Hepatocyte nuclear factor 3-beta (Homo sapiens), sequence (Q9Y261 whole entry, looked up): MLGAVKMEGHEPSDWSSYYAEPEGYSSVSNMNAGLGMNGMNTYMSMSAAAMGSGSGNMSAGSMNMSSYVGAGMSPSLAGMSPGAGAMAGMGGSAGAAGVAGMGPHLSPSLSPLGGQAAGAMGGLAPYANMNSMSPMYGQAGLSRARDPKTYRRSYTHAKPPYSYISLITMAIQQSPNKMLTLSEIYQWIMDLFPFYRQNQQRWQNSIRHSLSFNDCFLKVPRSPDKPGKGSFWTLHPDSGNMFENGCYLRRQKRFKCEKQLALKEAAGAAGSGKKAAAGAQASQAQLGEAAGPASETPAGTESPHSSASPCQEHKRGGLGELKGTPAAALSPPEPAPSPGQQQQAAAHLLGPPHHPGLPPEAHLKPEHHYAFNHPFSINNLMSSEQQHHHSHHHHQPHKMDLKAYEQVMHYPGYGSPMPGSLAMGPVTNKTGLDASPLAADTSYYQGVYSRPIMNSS
Heat shock factor protein 1 (Homo sapiens), sequence (Q00613 whole entry, looked up): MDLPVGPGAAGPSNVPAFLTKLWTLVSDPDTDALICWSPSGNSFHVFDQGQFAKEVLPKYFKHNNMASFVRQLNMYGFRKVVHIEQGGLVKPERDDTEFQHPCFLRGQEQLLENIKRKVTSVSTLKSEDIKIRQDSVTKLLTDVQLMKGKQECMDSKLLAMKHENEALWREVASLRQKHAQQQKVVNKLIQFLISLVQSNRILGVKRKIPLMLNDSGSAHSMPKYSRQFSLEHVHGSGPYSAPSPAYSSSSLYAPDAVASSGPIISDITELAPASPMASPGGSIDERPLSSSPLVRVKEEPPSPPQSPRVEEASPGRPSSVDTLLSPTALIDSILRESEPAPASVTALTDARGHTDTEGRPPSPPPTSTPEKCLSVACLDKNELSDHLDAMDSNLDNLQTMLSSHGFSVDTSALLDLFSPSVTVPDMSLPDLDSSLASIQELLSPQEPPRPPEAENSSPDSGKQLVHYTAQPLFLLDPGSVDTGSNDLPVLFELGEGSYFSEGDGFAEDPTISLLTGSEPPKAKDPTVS
Bile acid receptor (Homo sapiens), sequence (Q96RI1 whole entry, looked up): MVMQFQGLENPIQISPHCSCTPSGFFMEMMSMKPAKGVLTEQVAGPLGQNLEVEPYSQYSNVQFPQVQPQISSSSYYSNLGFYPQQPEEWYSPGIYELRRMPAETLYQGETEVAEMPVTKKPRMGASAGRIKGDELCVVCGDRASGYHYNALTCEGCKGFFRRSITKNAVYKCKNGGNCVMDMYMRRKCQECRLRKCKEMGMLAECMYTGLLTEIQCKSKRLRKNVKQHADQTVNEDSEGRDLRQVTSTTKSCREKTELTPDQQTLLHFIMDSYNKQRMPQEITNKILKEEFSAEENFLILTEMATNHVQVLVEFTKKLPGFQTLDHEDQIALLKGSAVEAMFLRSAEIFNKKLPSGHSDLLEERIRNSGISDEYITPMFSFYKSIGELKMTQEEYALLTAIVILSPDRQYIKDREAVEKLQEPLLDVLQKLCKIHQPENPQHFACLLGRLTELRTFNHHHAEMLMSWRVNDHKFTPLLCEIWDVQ
Hepatocyte nuclear factor 6 (Homo sapiens), sequence (Q9UBC0 whole entry, looked up, the tested form may be a part): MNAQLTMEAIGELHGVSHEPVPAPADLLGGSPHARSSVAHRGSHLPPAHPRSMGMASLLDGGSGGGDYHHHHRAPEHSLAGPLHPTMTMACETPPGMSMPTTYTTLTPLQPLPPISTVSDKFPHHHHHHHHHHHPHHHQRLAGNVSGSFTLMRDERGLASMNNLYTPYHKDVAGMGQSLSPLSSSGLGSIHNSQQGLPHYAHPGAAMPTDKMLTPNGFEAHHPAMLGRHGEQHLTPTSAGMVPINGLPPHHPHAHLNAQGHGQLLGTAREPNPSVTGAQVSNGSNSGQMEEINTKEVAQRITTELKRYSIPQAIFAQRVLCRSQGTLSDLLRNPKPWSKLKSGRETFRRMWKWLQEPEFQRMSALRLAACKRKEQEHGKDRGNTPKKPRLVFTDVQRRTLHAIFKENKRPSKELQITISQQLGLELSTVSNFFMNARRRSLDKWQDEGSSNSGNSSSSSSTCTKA

On to `COC(OC)(C(=O)c1ccccc1)c1ccccc1`, for which the molecule was classed as inactive in assay [1], in assay [2], in [3], in [6], in assay [7] and in assay [8]. The molecule was classed as inactive in [9], in assay [10], in assay [11], in assay [12], in assay [13] and in assay [14]. In addition, in assay [15], the result was inactive. For the same molecule, the AC50 (in general, the concentration at which the activity in the assay is half-maximal) in assay [4] was 35.1 µM (active); in [5] it was 2.01 µM (active); in assay [16], 43.5 µM (active).
As to `C=C(C)C1CC=C(C)C(OC(C)=O)C1` (stereo not given), the result in [1], in [2], in assay [3], in assay [17], in [5] and in assay [6] was inactive. For the same molecule, the result in assay [7], in [18], in assay [8], in assay [9], in [19] and in [10] was inactive. Further, the call in [11], in assay [12], in assay [13], in assay [20], in assay [14] and in [15] was inactive. Moreover, in assay [16], the call was inactive.
As to `O=C(OCc1ccccc1)c1ccc(O)cc1`, the result in [1], in [3], in [6], in assay [7], in assay [18] and in assay [8] was inactive. Moreover, the molecule was called inactive in assay [19], in assay [10], in assay [12], in [13] and in [14]. The AC50 was 171 µM (active) in assay [2]; 8.77 µM (active) in [5]; 167 µM (active) in [9]; 187 µM (active) in [11]; 113 µM (active) in [20]; 168 µM (active) in assay [15]. The AC50 in assay [16] is 125 µM (active).
`C=CC(C)(CCC=C(C)C)OC(=O)C=Cc1ccccc1` (stereo not given): the call in assay [1], in assay [2], in [3], in assay [17], in assay [6] and in [7] was inactive. The molecule was classed as inactive in assay [18], in assay [8], in assay [9], in assay [19], in [12] and in assay [13]. The outcome in assay [20], in assay [14], in assay [15] and in assay [16] was inactive. Further, the AC50 in assay [5] was 17.7 µM (active).
